{"source": "the antibiotic and cytotoxicity screens of Wong et al. (2023)", "note": "The whole screen tested about 39,000 compounds, of which about 1,500 (3.8%) were called active. The sample as a whole holds a higher share of actives than the screen did."}
{"test_system": "HSkMC (human skeletal muscle cells)", "assay": "cytotoxicity call (relative viability < 0.9)", "details": "10 µM"}
{"smiles": "C[C@@H]1CCCCO[C@H](CN(C)Cc2ccc(C(F)(F)F)cc2)[C@H](C)CN([C@H](C)CO)C(=O)c2cc(NC(=O)Nc3ccc4c(c3)OCO4)ccc2O1", "cytotoxicity call": "inactive"}
{"smiles": "CCS(=O)(=O)Nc1ccc2c(c1)CC(=O)N2", "cytotoxicity call": "inactive"}
{"smiles": "[N-]=[N+]=Nc1ccccc1[C@H]1OC(c2ccc(OCCCO)cc2)=N[C@@]1(CCS(=O)(=O)c1ccccc1)C(=O)N1CCCCC1", "cytotoxicity call": "inactive"}
{"smiles": "COc1ccc(S(=O)(=O)N(C)C[C@H]2Oc3ccc(NS(=O)(=O)c4ccc(C)cc4)cc3C(=O)N([C@H](C)CO)C[C@@H]2C)cc1", "cytotoxicity call": "inactive"}
{"smiles": "C=CCNC(=O)[C@@H]1[C@H]2C(=O)O[C@H](c3ccccc3)[C@H](c3ccccc3)N2[C@H](c2ccc(OCCO)cc2)[C@@]12C(=O)N(C(=O)OCCOC)c1ccc(C#Cc3ccc(OC)cc3)cc12", "cytotoxicity call": "inactive"}
{"smiles": "C[C@@H]1CN([C@H](C)CO)C(=O)Cc2cc(NC(=O)Nc3ccc4c(c3)OCO4)ccc2O[C@@H]1CN(C)Cc1ccc(C(F)(F)F)cc1", "cytotoxicity call": "active"}
{"smiles": "CN1C(=O)NC2(CCNCC2)C1=O", "cytotoxicity call": "inactive"}
{"smiles": "Cc1noc(C)c1NC(=O)N(C)C[C@H]1Oc2ccc(NC(=O)Nc3cccc4ccccc34)cc2C(=O)N([C@@H](C)CO)C[C@H]1C", "cytotoxicity call": "inactive"}
{"smiles": "COCC(=O)N1C[C@]2(C1)CN([C@H](CO)c1c2c2ccc(cc2n1C)OC)C(=O)CN1CCOCC1", "cytotoxicity call": "inactive"}
{"smiles": "COc1ccccc1CN(C)C[C@@H]1OCc2ccccc2-c2c(n(C)c3ccccc23)C(=O)N([C@@H](C)CO)C[C@H]1C", "cytotoxicity call": "inactive"}
{"smiles": "COc1ccc(CN(C)C[C@H]2OCCCC[C@@H](C)Oc3ccc(NC(=O)Nc4ccc(C(F)(F)F)cc4)cc3C(=O)N([C@H](C)CO)C[C@@H]2C)cc1", "cytotoxicity call": "active"}
{"smiles": "C[C@H](CO)N1C[C@H](C)[C@H](CN(C)Cc2ccc(F)cc2)Oc2ncc(C#Cc3cccnc3)cc2C1=O", "cytotoxicity call": "inactive"}
{"smiles": "Cc1csc(-c2nnc(Nc3ccc(Oc4ncccc4-c4ccnc(N)n4)cc3)c3ccccc23)c1", "cytotoxicity call": "active"}
{"smiles": "C[C@@H]1CCCCO[C@@H](CN(C)C(=O)Nc2ccc3c(c2)OCO3)[C@H](C)CN([C@H](C)CO)C(=O)c2cc(NC(=O)NC3CCCCC3)ccc2O1", "cytotoxicity call": "inactive"}
{"smiles": "C[C@@H]1CN([C@H](C)CO)C(=O)c2cccc(NS(=O)(=O)c3ccccc3)c2O[C@@H]1CN(C)CC1CC1", "cytotoxicity call": "inactive"}
{"smiles": "CC(=O)OCC(=O)C1(O)CCC2C3CCC4CC(O)CCC4(C)C3C(=O)CC21C", "note": "(centres undefined)", "cytotoxicity call": "inactive"}
{"smiles": "COCCOC(=O)N1C(=O)[C@@]2(c3cc(C#CC4(O)CCCCCC4)ccc31)[C@H](C(=O)N1CCCCCCC1)[C@H]1C(=O)O[C@H](c3ccccc3)[C@H](c3ccccc3)N1[C@@H]2c1ccc(OCCO)cc1", "cytotoxicity call": "inactive"}
{"smiles": "C[C@@H]1CN([C@@H](C)CO)C(=O)c2cc(NS(=O)(=O)c3ccc(F)cc3)ccc2O[C@H]1CN(C)Cc1ccc(-c2ccccc2)cc1", "cytotoxicity call": "inactive"}
{"smiles": "OC[C@H]1O[C@H](Nc2ccccc2)C[C@@H]1O", "cytotoxicity call": "inactive"}
{"smiles": "C[C@H]1CCCCO[C@@H](CN(C)Cc2ccc(C(F)(F)F)cc2)[C@@H](C)CN([C@@H](C)CO)C(=O)c2cc(NC(=O)Nc3ccc4c(c3)OCO4)ccc2O1", "cytotoxicity call": "inactive"}
{"smiles": "C[C@@H]1CN([C@@H](C)CO)C(=O)c2cc(NC(=O)CCC(F)(F)F)ccc2O[C@H]1CN(C)C(=O)Nc1cccc2ccccc12", "cytotoxicity call": "inactive"}
{"smiles": "COc1ccc(S(=O)(=O)Nc2ccc3c(c2)C(=O)N([C@@H](C)CO)C[C@H](C)[C@@H](CN(C)Cc2ccc(-c4ccccc4)cc2)O3)cc1", "cytotoxicity call": "inactive"}
{"smiles": "C[C@H](CO)N1C[C@H](C)[C@@H](CN(C)Cc2ccccc2C(F)(F)F)OCc2ccccc2-c2c(n(C)c3ccccc23)C1=O", "cytotoxicity call": "active"}
{"smiles": "C[C@@H]1CN([C@H](C)CO)C(=O)Cc2cc(NC(=O)CCC(F)(F)F)ccc2O[C@H]1CN(C)Cc1ccc(Oc2ccccc2)cc1", "cytotoxicity call": "inactive"}
{"smiles": "C[C@H](CO)N1C[C@H](C)[C@H](CN(C)Cc2cccc(C(F)(F)F)c2)OCc2ccccc2-c2ccccc2C1=O", "cytotoxicity call": "inactive"}
{"smiles": "COC(=O)C[C@H]1CC[C@@H]2[C@H](COC[C@H](O)CN2S(=O)(=O)c2cn(C)cn2)O1", "cytotoxicity call": "inactive"}
{"smiles": "C[C@H](CO)N1C[C@H](C)[C@@H](CN(C)S(C)(=O)=O)OCCCC[C@H](C)Oc2ccc(NS(=O)(=O)c3cn(C)cn3)cc2C1=O", "cytotoxicity call": "inactive"}
{"smiles": "C[C@@H]1CCCCO[C@@H](CN(C)Cc2ccc(Cl)c(Cl)c2)[C@@H](C)CN([C@H](C)CO)C(=O)c2cc(NS(=O)(=O)c3ccccc3)ccc2O1", "cytotoxicity call": "inactive"}
{"smiles": "CCCCCCCCCCCCCCCC[N+](C)(C)Cc1ccccc1.[Cl-]", "cytotoxicity call": "active"}
{"smiles": "COc1ccc(NC(=O)Nc2ccc3c(c2)C(=O)N([C@@H](C)CO)C[C@@H](C)[C@@H](CN(C)Cc2ccc(Cl)c(Cl)c2)OCCCC[C@H](C)O3)cc1", "cytotoxicity call": "inactive"}
{"smiles": "CC(C)NC(=O)Nc1ccc2c(c1)CC(=O)N([C@@H](C)CO)C[C@@H](C)[C@H](CN(C)S(=O)(=O)c1ccc(Cl)cc1)O2", "cytotoxicity call": "inactive"}
{"smiles": "CN1CCN(C(=O)C[C@@H]2CC[C@@H]3[C@H](COC[C@H](O)CN3C(=O)C3CCCC3)O2)CC1", "cytotoxicity call": "inactive"}
{"smiles": "CCCCCCCCCCCCC[N+](C)(C)Cc1ccccc1.O.[Cl-]", "cytotoxicity call": "active"}
{"smiles": "C[C@H]1CCCCO[C@@H](CN(C)Cc2ccc(C(=O)O)cc2)[C@@H](C)CN([C@@H](C)CO)C(=O)c2cc(NC(=O)NC3CCCCC3)ccc2O1", "cytotoxicity call": "inactive"}
{"smiles": "COc1ccc(CN(C)C[C@@H]2Oc3ccc(NC(=O)Nc4ccc(C(F)(F)F)cc4)cc3C(=O)N([C@@H](C)CO)C[C@H]2C)cc1", "cytotoxicity call": "active"}
{"smiles": "C[C@H](CO)N1C[C@H](C)[C@@H](CN(C)Cc2ccc(Oc3ccccc3)cc2)Oc2ccc(NS(=O)(=O)c3ccc(Cl)cc3)cc2CC1=O", "cytotoxicity call": "inactive"}
{"smiles": "C[C@@H]1CN([C@@H](C)CO)C(=O)c2cc(NC(=O)c3ccccc3)ccc2O[C@@H](C)CCCCO[C@@H]1CN(C)Cc1ccccc1", "cytotoxicity call": "inactive"}
{"smiles": "O=C1CN(S(=O)(=O)Cc2ccccc2)C[C@@H]2[C@H](c3ccc(C#Cc4cccc(F)c4)cc3)[C@@H](CO)N12", "cytotoxicity call": "inactive"}
{"smiles": "C[C@@H]1CN([C@H](C)CO)C(=O)Cc2cc(NC(=O)CCCCCC(=O)Nc3ccccc3N)ccc2O[C@H]1CN(C)Cc1ccc(C(F)(F)F)cc1", "cytotoxicity call": "inactive"}
{"smiles": "CC1COC2=C1C(=O)C(=O)c1c2ccc2c1CCCC2(C)C", "note": "(centres undefined)", "cytotoxicity call": "active"}
{"smiles": "C=CCC[C@H](Cc1ccc(F)cc1)C(=O)OC[C@@H](Cc1c[nH]c2ccccc12)NC(=O)[C@@H](CC=C)CC(=O)N(CCO)Cc1ccccc1", "cytotoxicity call": "inactive"}
{"smiles": "Cc1noc(C)c1NC(=O)N(C)C[C@H]1Oc2ccc(NS(=O)(=O)c3c(C)noc3C)cc2C(=O)N([C@@H](C)CO)C[C@@H]1C", "cytotoxicity call": "inactive"}
{"smiles": "COc1ccc(NC(=O)Nc2ccc3c(c2)C(=O)N([C@@H](C)CO)C[C@@H](C)[C@H](CN(C)Cc2ccc(C(F)(F)F)cc2)OCCCC[C@H](C)O3)cc1", "cytotoxicity call": "inactive"}
{"smiles": "COc1ccc(S(=O)(=O)N(C)C[C@@H]2Oc3ccc(NC(=O)Nc4cc(Cl)cc(Cl)c4)cc3CC(=O)N([C@@H](C)CO)C[C@@H]2C)cc1Cl", "cytotoxicity call": "active"}
{"smiles": "C[C@H]1CN([C@@H](C)CO)C(=O)Cc2cc(NS(=O)(=O)c3cccs3)ccc2O[C@@H]1CN(C)Cc1ccc(Oc2ccccc2)cc1", "cytotoxicity call": "inactive"}
{"smiles": "Cc1noc(C)c1NC(=O)N(C)C[C@H]1Oc2c(NC(=O)C3CCOCC3)cccc2C(=O)N([C@H](C)CO)C[C@H]1C", "cytotoxicity call": "inactive"}
{"smiles": "C[C@H]1CN([C@@H](C)CO)C(=O)c2cc(NC(=O)Cc3cn(C)c4ccccc34)ccc2O[C@@H]1CN(C)Cc1ccc(Cl)c(Cl)c1", "cytotoxicity call": "active"}
{"smiles": "O=C(CN1CCOCC1)NCC[C@@H]1CC[C@@H](NC(=O)c2ccccc2F)[C@H](CO)O1", "cytotoxicity call": "inactive"}
{"smiles": "CCc1nnc(SCC(=O)O)n1N", "cytotoxicity call": "inactive"}
{"smiles": "Cc1ccc(S(=O)(=O)Nc2ccc3c(c2)C(=O)N([C@@H](C)CO)C[C@@H](C)[C@@H](CN(C)Cc2ccc(C(F)(F)F)cc2)OCCCC[C@@H](C)O3)cc1", "cytotoxicity call": "active"}
{"smiles": "COCC#Cc1ccc2c(c1)O[C@@H](CN(C)C(=O)C1CCOCC1)[C@H](C)CN([C@H](C)CO)S2(=O)=O", "cytotoxicity call": "inactive"}
{"smiles": "C[C@@H]1CN([C@H](C)CO)C(=O)Cc2cc(NC(=O)Cn3cnnn3)ccc2O[C@@H]1CN(C)C(=O)Nc1ccc(C(F)(F)F)cc1", "cytotoxicity call": "inactive"}
{"smiles": "C[C@@H]1CCCCO[C@@H](CN(C)S(C)(=O)=O)[C@@H](C)CN([C@H](C)CO)C(=O)c2cc(NC(=O)CCCN(C)C)ccc2O1", "cytotoxicity call": "inactive"}
{"smiles": "C[C@@H]1CCCCO[C@H](CN(C)S(=O)(=O)c2cn(C)cn2)[C@@H](C)CN([C@@H](C)CO)C(=O)c2cc(NC(=O)Nc3ccc(C(F)(F)F)cc3)ccc2O1", "cytotoxicity call": "inactive"}
{"smiles": "C[C@@H]1CN([C@@H](C)CO)C(=O)Cc2cc(NC(=O)CCN3CCOCC3)ccc2O[C@H]1CN(C)Cc1ccccc1", "cytotoxicity call": "inactive"}
{"smiles": "COc1ccc(NC(=O)Nc2ccc3c(c2)CC(=O)N([C@H](C)CO)C[C@@H](C)[C@H](CN(C)Cc2ccc(C(F)(F)F)cc2)O3)cc1", "cytotoxicity call": "inactive"}
{"smiles": "Cc1ncc(CO)c(/C=N/O)c1O", "cytotoxicity call": "inactive"}
{"smiles": "COc1ccc(CN(C)C[C@H]2Oc3ccc(NC(=O)Nc4ccc(C(F)(F)F)cc4)cc3CC(=O)N([C@H](C)CO)C[C@H]2C)cc1", "cytotoxicity call": "active"}
{"smiles": "C[C@@H]1CN([C@@H](C)CO)C(=O)c2cccc(NC(=O)Nc3ccc(C(F)(F)F)cc3)c2O[C@@H]1CN(C)Cc1ccc(Oc2ccccc2)cc1", "cytotoxicity call": "active"}
{"smiles": "C[C@@H]1CN([C@H](C)CO)C(=O)CCCn2cc(nn2)CO[C@H]1CN(C)C(=O)Nc1ccc(C(F)(F)F)cc1", "cytotoxicity call": "inactive"}
{"smiles": "C[C@@H]1CN([C@H](C)CO)C(=O)c2cc(NC(=O)C3CCCCC3)ccc2O[C@@H](C)CCCCO[C@H]1CN(C)S(=O)(=O)c1ccccc1", "cytotoxicity call": "inactive"}
{"smiles": "CC(C)NC(=O)Nc1ccc2c(c1)CC(=O)N([C@@H](C)CO)C[C@@H](C)[C@@H](CN(C)S(=O)(=O)c1cn(C)cn1)O2", "cytotoxicity call": "inactive"}
{"smiles": "Cn1c(=O)[nH]c(=O)c2c1nc(N1CCN(CCO)CC1)n2CC(=O)c1ccccc1", "cytotoxicity call": "inactive"}
{"smiles": "COC1C(C(=O)O)OC(C)C(O)C1O.COC1OC(C(=O)O)C(O)C(O)C1O", "note": "(centres undefined) [ALGINIC ACID [Mol Wt ~200,000; monomers shown] ]", "cytotoxicity call": "inactive"}
